Among the data in PubChem BioAssay (NCATS) are Potency and activity change, positive = activation values, retold here.

For experiment [1], the target named is Cytochrome P450 3A4 (Homo sapiens) (UniProt P08684). Kind of experiment: qHTS Assay for Inhibitors and Substrates of Cytochrome P450 3A4 (AID 884). Also: potency is read from the fitted curve at half-maximal effect; nearly all actives have a fitted effect of over 50% in size. The settings on record: recombinant CYP3A4, Luciferin-PPXE luminescence; series mostly up to 57.1 µM. The essentials: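 Luminescent readout of luciferin produced by CYP3A4 (20 nM) dealkylation of Luciferin-PPXE, 25 uM (its KM). NADPH-driven reaction ran 60 min at RT after 10 min compound preincubation; data scaled to 57 uM ketoconazole as 100% inhibition.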

Experiment [2] has the same target. The experiment is described as follows: qHTS Assay for Activators of Cytochrome P450 3A4 (AID 885). Also: nearly all actives have a fitted effect of over 65% in size. The conditions noted are these: recombinant CYP3A4, Luciferin-PPXE luminescence, 60 min; series mostly up to 57.1 µM. The essentials: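 Human CYP3A4 dealkylates Luciferin-PPXE to luciferin, which luciferase detection converts to light. Substrate was at its KM (25uM), buffer 200mM KPO4, reaction 60 min at RT.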
(In general: qHTS replaces the single test concentration by a dilution series.)

Values without a mark were called inactive. Inconclusive results are not listed. Active and inactive are the calls of the source. Calls follow the shape of the dose curve; as a rule, active = well fitted curve in the direction sought with a large enough effect; inconclusive = small, poorly fitted or top-dose-only effect, or another doubt; inactive = no such curve, though single readings can be large; an effect the other way counts as inactive or inconclusive.

Cytochrome P450 3A4 (Homo sapiens), sequence (P08684 whole entry, looked up): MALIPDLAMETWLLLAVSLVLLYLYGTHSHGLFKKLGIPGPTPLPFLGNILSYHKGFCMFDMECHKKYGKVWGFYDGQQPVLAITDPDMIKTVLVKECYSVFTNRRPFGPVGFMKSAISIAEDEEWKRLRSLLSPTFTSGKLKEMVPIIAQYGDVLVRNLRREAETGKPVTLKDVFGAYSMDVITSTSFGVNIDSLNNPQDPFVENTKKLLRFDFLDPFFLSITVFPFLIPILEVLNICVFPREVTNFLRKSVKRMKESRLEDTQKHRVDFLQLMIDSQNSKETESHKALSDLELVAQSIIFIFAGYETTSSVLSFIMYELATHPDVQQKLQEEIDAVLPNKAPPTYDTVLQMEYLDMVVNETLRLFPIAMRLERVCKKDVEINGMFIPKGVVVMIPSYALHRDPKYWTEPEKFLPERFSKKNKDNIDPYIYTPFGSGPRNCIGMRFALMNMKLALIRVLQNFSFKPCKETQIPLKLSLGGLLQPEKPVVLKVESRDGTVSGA

Regarding `COC(=O)[C@@H]1C[C@@H]2CC[C@@H](O)C[C@@H]2N1CC1CCCCC1`, in experiment [1], the Potency is 12.6 µM (active). The Potency entry in experiment [2] is “inactive”.

`CNC1=C(Br)C(=O)c2ccncc2C1=O`: in experiment [1], the Potency is 1.26 µM (active). Moreover, in experiment [2], the Potency result is “inactive”.

With `CCCOc1ccc(Br)cc1-c1cc(-c2ccc(Cl)cc2)[nH]c1-c1ccncc1`, the Potency in experiment [1] is 1.26 µM (active). Besides, the Potency entry in experiment [2] is “inactive”.

For `COC(=O)[C@@H]1C[C@H]2CC[C@H](O)C[C@H]2N1Cc1ccccc1OC(=O)c1cccs1`, the Potency in experiment [1] is 2.51 µM (active). Moreover, the Potency result in experiment [2] was “inactive”.

`CCOC(=O)N/N=C1/C[C@@H](O)[C@@H](O)[C@@H]2[C@@H]3C(=O)N(Cc4ccc5c(c4)OCO5)C(=O)[C@H]3CC[C@@H]12`: in experiment [1], the Potency was 3.98 µM (active). In experiment [2], the activity change, positive = activation is -82.5% [at 11.4 µM].

On to `CCC1=C2CC[C@H]3C(=O)N(CC(=O)OC)C(=O)[C@H]3[C@H]2[C@@]2(C)C(=O)N(Cc3ccccc3)C(=O)N2C1=O`, for which, in experiment [1], the Potency is 15.8 µM (active). In experiment [2], the Potency result is “inactive”.

As for `CCC1=C(OC(=O)N(CC)CC)N2C(=O)OC(=NCC3CC3)[C@]2(C)[C@H]2C1=CC[C@H]1C(=O)N(c3ccccc3)C(=O)[C@H]12`, the Potency in experiment [1] was 3.16 µM (active). Further, the Potency result in experiment [2] was “inactive”.

In the case of `Cc1ccc(S(=O)(=O)N[C@@H]2COC(=O)C/C=C\[C@H](C)COC(=O)N[C@@H](C)C(=O)C/C=C\[C@H]2C)cc1`, the Potency in experiment [1] was 3.16 µM (active). In addition, the activity change, positive = activation in experiment [2] was -86.3% [at 11.4 µM].

For `O=C1C=C(NCCO)C(=O)c2cnccc21`, the Potency in experiment [1] is 7.94 µM (active). For the same molecule, the Potency result in experiment [2] was “inactive”.

In the case of `COc1ccc(O[C@H]2C=C[C@@H](c3ccccc3)O[C@H]2COC(=O)CC/C(C)=N\O[C@@H](C)c2cc(-c3c(C)cc(C)cc3C)no2)cc1`, the Potency in experiment [1] is 3.16 µM (active). Besides, the activity change, positive = activation in experiment [2] was -63.2% [at 11.4 µM].
